MRP reversal: reversal of MRP1-mediated doxorubicin resistance, primary screen, H69AR cells, doxorubicin co-treatment. AID 602, 2007. 0.04% of 85,000 active. H69AR cells + 2 uM doxorubicin, CellTiter-Glo, 72 h. differential viability (reversal), % at 10 µM;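 active = viability drop by adding the cancer drug above about 55%, with treated viability meeting a 40% cutoff, limit read from the data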;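 note: viability without doxorubicin minus viability with 2 µM doxorubicin for each compound; larger differential means the compound sensitizes cells more to doxorubicin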
FAK inh: FAK kinase inhibitors, primary screen, biochemical; Focal adhesion kinase 1 (Homo sapiens), Q05397; biochemical FAK kinase activity assay; inhibition, %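 (tested at 7 µM)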; 0.84% of 97,000 active; AID 727, 2007; in the data active = inhibition above about 19%;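 note: 0% = DMSO and 100% = reference compound high control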
LYP act: LYP phosphatase activators, primary screen, biochemical, DiFMUP fluorescence, 2 µM; recombinant LYP; 0 = plate median, 100 = signal doubled; Tyrosine-protein phosphatase non-receptor type 22 (Homo sapiens), Q9Y2R2; activation, % at 2 µM; 0.11% of 96,000 active; AID 697, 2007;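 active = activation at 2 µM above a set limit, the mean plus 5 SD, cut at about 37% in these data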
PLAP act: PLAP enzyme activators, biochemical, luminescence, HTS; Alkaline phosphatase, placental type (Homo sapiens), P05187; purified PLAP enzyme, luminescent substrate read-out; hits give high values; activation fold at 20 µM; 1.2% of 96,000 active; AID 696, 2007; in the data active = activation fold above about 2
Target sequence (P05187 whole entry, looked up): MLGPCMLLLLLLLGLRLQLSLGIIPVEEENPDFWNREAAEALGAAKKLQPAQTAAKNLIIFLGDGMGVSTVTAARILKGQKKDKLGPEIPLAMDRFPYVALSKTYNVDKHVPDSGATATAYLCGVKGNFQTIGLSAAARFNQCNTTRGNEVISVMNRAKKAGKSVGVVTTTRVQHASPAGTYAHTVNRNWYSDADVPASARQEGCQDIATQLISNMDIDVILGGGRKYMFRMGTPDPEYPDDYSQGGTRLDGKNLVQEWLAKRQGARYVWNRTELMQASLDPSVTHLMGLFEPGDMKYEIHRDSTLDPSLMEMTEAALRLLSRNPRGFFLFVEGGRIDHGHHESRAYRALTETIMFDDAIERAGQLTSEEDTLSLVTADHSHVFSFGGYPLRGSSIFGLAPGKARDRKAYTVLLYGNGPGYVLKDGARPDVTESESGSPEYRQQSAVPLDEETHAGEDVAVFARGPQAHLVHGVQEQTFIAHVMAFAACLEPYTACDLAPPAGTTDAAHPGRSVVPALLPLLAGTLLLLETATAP
PTPN22 inh 2: PTPN22 phosphatase inhibitors, primary screen, biochemical, DiFMUP fluorescence, 2 µM | Tyrosine-protein phosphatase non-receptor type 22 (Homo sapiens), Q9Y2R2 | inhibition, % at 2 µM | recombinant LYP catalytic domain | 0.21% of 96,000 active;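 active = inhibition at 2 µM at or above a set limit, the screen mean plus 3 SD, cut at about 24% in these data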;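 note: 0% = DMSO with enzyme and 100% = enzyme fully blocked by orthovanadate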
MRP-1 activ: H69AR viability gain despite doxorubicin, primary screen, MRP-1 activator project, H69AR cells, CellTiter-Glo; viability rescue; viability increase, % at 10 µM; 0.61% of 140,000 active; AID 799, 2007;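 active = viability gain under doxorubicin at or above a set limit, the compound median plus 3 SD, cut at about 4.7% in these data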;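 note: MRP-1 overexpressing cells given doxorubicin 25 µM after compound pretreatment; 18-22 h compound pretreatment then 72 h with doxorubicin before readout; 0% = doxorubicin-only wells and 100% = vehicle-treated cells without doxorubicin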
* marks the source's active call; other numbers are inactive results; nt = no result given. Hits are enriched below; roughly 2.2% of the tested compounds scored in any of these assays.

SMILES	MRP reversal	FAK inh	LYP act	PLAP act	PTPN22 inh 2	MRP-1 activ
Cc1ccc(NC2=NC3(CCCCC3)N=C(N)N2)c(C)c1	-1	-1	1	2.2*	-4	-1
O=C1/C(=C\c2cccs2)N=C(c2cccs2)N1Nc1ccccc1	8	4	-6	0.8	9	6.9*
COc1ccc(CC(=O)N2N=C(C)CC2(O)c2cccnc2)cc1 (stereo not given)	nt	1	-4	2.1*	3	0
CC(/C=N/Nc1nc(C)cc(C)n1)=C\c1ccc(C(C)C)cc1	nt	nt	nt	nt	nt	3
CCOC(=O)CN(C(=O)CSc1nnc(COc2ccc(OC)cc2)n1C)c1ccccc1	-12	9	-2	1.5	-1	5.6*
CC(C)(C)c1ccc(-c2cc(C(=O)NNC(=O)Nc3ccccc3)c3ccccc3n2)cc1	nt	0	9	2.1*	-11	-2
CCc1ccc(NC(=O)CCn2ccnc2C)cc1	-3	-1	4	1.2	-3	-3
CC1(C)O[C@@H]2C[C@H]3[C@@H]4CCC5=CC(=O)C=C[C@]5(C)[C@@]4(F)[C@@H](O)C[C@]3(C)[C@]2(C(=O)CO)O1	-14	nt	nt	nt	nt	7.2*
Cc1nc(-n2[nH]c3c(c2=O)CCCC3)[nH]c(=O)c1Cc1ccccc1	nt	-4	0	1.9	4	-6
CCO/N=C(/C)c1c(O)c(C)c(-c2ccccc2)n(-c2ccccc2)c1=O	-2	1	-6	nt	6	0
COc1ccc(C(=O)N(NC(=O)Oc2ccccc2)C(C)(C)C)cc1	nt	nt	nt	nt	nt	-2
CN(CC(=O)NCCC1=CCCCC1)S(=O)(=O)c1ccc2c(c1)c(=O)n(C)c(=O)n2C	-4	-2	17	1.3	-18	-2
CC(=O)c1ccc(NC(=O)c2cnn3c(C(F)F)cc(C4CC4)nc23)cc1	5	-1	-2	nt	1	nt
C=CCn1c(-c2cccc3ccccc23)n[nH]c1=S	7	1	-4	2.8*	7	-2
O=C(CN(C(=O)CNC(=O)c1ccco1)c1ccc(Cl)c(Cl)c1)NC1CCCCC1	-4	-1	0	1.3	0	0
COc1ccc(-c2cn[nH]c2N)cc1	-4	6	31	1.1	-35	-3
CCn1c(-c2cc(-c3cc(OC)ccc3OC)nc3ccccc23)n[nH]c1=S	nt	1	-4	2.3*	2	-1
CCOC(=O)c1ccccc1-n1c(C)cc(C2N=C(N)Nc3nc4ccccc4n32)c1C (stereo not given)	nt	7	7	2.5*	-5	0
Nc1ccc(S(=O)(=O)NNC(=O)C(=O)NNc2ccccn2)cc1	nt	1	10	1.7	-5	-2
O=C(CN1CCCCC1)Nc1nnc(-c2ccccc2)s1	8	1	-1	2*	-3	-1
COc1ccc2nc(NC(=O)CN(C)S(=O)(=O)c3cccs3)sc2c1	nt	6	8	1.2	-11	1
CNC(=O)CN(c1ccc(F)cc1)S(=O)(=O)c1cc(C)ccc1OC	7	-3	-11	1.6	14	-2
O=C(N/N=C/c1ccccc1OCC(=O)N1CCCC1)C(=O)Nc1ccccc1F	nt	nt	nt	nt	nt	0
N#CCC(CNc1ncc(C(F)(F)F)cc1Cl)OC(=O)c1ccc(Cl)cc1Cl (stereo not given)	nt	-5	4	1.1	-1	-4
CCOc1cc(C2c3c(n[nH]c3C)C(=O)N2c2ccc(Br)cc2)ccc1O (stereo not given)	12	-1	4	2.3*	-7	-2
SMILES	MRP reversal	FAK inh	LYP act	PLAP act	PTPN22 inh 2	MRP-1 activ
CC(=O)Nc1nc(-c2ccc(Cl)cc2)ns1	nt	nt	nt	nt	nt	-2
CC(/C=C1\SC(=S)N(CCCC(=O)Nc2ccc(C(=O)O)c(O)c2)C1=O)=C\c1ccccc1	nt	nt	nt	nt	nt	4.8*
CC(C)(C)NC(=O)c1ccc2nsnc2c1	nt	nt	nt	nt	nt	-2
O=C1c2ccccc2-c2nc3ccccc3n21	7	10	4	nt	-5	8.3*
O=[N+]([O-])c1ccc(-c2nnc(CSc3nc(-c4ccccc4)nc4ccc(F)cc34)o2)cc1	4	0	11	nt	-12	nt
O=C1N/C(=N\N=C\c2cccnc2)SC1Cc1ccc(SC(F)F)cc1 (stereo not given)	nt	-1	-8	2.1*	10	2
Cc1oc(-c2ccccc2)nc1C(=O)Nc1nccs1	-7	5	-4	2*	3	-3
O=[N+]([O-])c1ccc(-c2nc(-c3cccs3)c(-c3cccs3)[nH]2)cc1	nt	12	-7	0.7	11	-5
Cc1ccc(S(=O)(=O)NCc2nc3ccccc3[nH]2)cc1	0	-9	-1	2.3*	-3	1
CCC(Sc1nccn1C)C(=O)Nc1nnc(C)s1 (stereo not given)	1	4	1	0.9	-4	7.3*
C=C1N(c2ccccc2)C(=O)OC1(C)C	nt	nt	nt	nt	nt	1
c1ccc2c(CCNc3ncnc4nc[nH]c34)cccc2c1	-24	21*	-6	nt	7	-3
Cn1c(=O)cc(SCC(=O)NCCCN2CCN(c3ccc(F)cc3)CC2)c2ccccc21	17	-10	3	1.2	-5	-3
CCOC(=O)Cc1[nH]nc2c1C(C1C=CCCC1)C(C#N)=C(N)O2 (stereo not given)	-18	0	2	2.1*	-3	-2
Cc1ccc(C2C(=O)N(C3CCCC3)CC(=O)N2C2CCCCC2)cc1 (stereo not given)	-6	2	-8	1.3	8	-4
O=[N+]([O-])c1ccc(O)c(N=Cc2sc3ccccc3c2O)c1	nt	nt	nt	nt	nt	5.5*
S=c1[nH]nc(-c2cccnc2)n1Cc1ccccc1	5	0	-2	0.9	0	-2
N#Cc1nc(COc2ccc(Br)cc2)oc1NCCCn1ccnc1	8	11	-5	2.2*	4	-4
CCC(=O)N/C(=N\OCc1ccc(F)cc1)c1nonc1NC(=O)CC	nt	-10	12	0.9	-10	-1
CSCCC(NS(=O)(=O)c1ccccc1F)C(=O)OCc1ccccc1Cl (stereo not given)	nt	nt	nt	nt	nt	-2
O=C(CN(Cc1ccco1)C(=O)Cn1nnc(-c2ccc(F)cc2)n1)NC1CCCC1	11	7	-9	1.1	6	-1
Cc1onc(-c2c(F)cccc2Cl)c1C(=O)Nc1cccc2nsnc12	-4	0	9	1	-9	-1
CCn1c(-c2cc(-c3ccccc3OC)nc3ccccc23)n[nH]c1=S	nt	nt	nt	nt	nt	-4
O=[N+]([O-])c1cccc(/C=N/N2CCN(c3ccccn3)CC2)c1	nt	nt	nt	nt	nt	3
Cc1cc2nc(CCN(C(=S)NCC(C)C)C3CCCC3)[nH]c2cc1C	nt	3	8	2.4*	-4	-5
O=C(C1CCCO1)N1CCN(Cc2c(O)ccc3ccccc23)CC1 (stereo not given)	nt	1	-1	2.4*	4	-4

Assay outcomes from PubChem BioAssay.
